# HIF activator: HIF pathway transcriptional activators, primary screen, cell-based, U2OS HRE-luciferase, luminescence | U2OS HRE-luciferase reporter; normalized: DMSO 0%, desferrioxamine 100% | activation, % at 7.5 µM (by protocol) | actives 0.32% (n = 300,000);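 active = mean activation of at least 10% of the iron chelator positive control signal, with at least half of replicates also reaching 10%; inconclusive = mean and replicate majority disagree about reaching 10%; inactive = mean and most replicates under 10%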
# Platelet DG rel: inhibitors of platelet dense granule secretion, primary screen, cell-based, MLPCN, human platelets; actives 0.22% (n = 300,000); human platelet-rich plasma, SFLLRN dense granule ATP release, luminescence; inhibition, %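 (compounds screened at 7.5 µM in platelet-rich plasma)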;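 active = mean replicate score, as percent of positive control, at or above 50; inconclusive = mean below 50 but at least one replicate at or above 50; inactive = mean and every replicate below 50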
# AHR act: AHR activators, primary screen, cell-based, luminescence, luciferase reporter, human | AHR-responsive luciferase reporter cells | activation, % at 5 µM | actives 2.5% (n = 320,000); in the data active = activation above about 47%;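 also: 0% = vehicle wells and 100% = reference agonist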
# p-CIP stab down: p/CIP-EGFP fusion destabilizers, primary screen, fluorescence, F442A cells | Q05BA5 | 16 h | decrease of EGFP signal, % at 10 µM | actives 0.01% (n = 290,000);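 active = EGFP signal decrease of at least 30% at 10 µM or well 3 SD below plate mean, unless failing retest; inactive = the rest, including hits failing retest or dose response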
# PolyA inhibitor: polyadenylation inhibitors in yeast reporter cells, primary screen, luminescence, S. cerevisiae; S. cerevisiae SKY197-pL101 polyadenylation reporter, beta-gal luminescence; efflux-impaired pdr1/pdr3 knockout yeast; score 100 = 6 SD above DMSO; activity score, % at 12 µM; AID 1875, 2009; actives 0.02% (n = 300,000);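 active = lowest replicate activity score at least 50, where 100 means six control SD above control mean; inconclusive = lowest score under 50 but half or more replicates reach 50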;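 also: yeast exposed to compound for 9 h at 30 °C; higher score means more reporter readthrough which indicates perturbed polyadenylation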
# AHR act cf: AHR activators, confirmation, cell-based, luminescence, luciferase reporter, human. shares compounds with AHR act. human cells, AHR-responsive luciferase reporter. actives 87% (n = 2,300). activation, % at 9 µM; in the data active = activation above about 49%;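 also: HepG2 hepatoma cells carrying a DRE-driven firefly luciferase reporter; 0% = vehicle wells and 100% = reference agonist wells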
# PXR act counter: human PXR activators, counter-screen for AHR activator project, cell-based, luciferase luminescence | activation, % at 11.6 µM | actives 88% (n = 2,300) | AID 434939, 2010 | shares compounds with AHR act | cell-based PXR reporter; in the data active = activation above about 11%;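 also: human hepatoma DPX-2 cells expressing full-length human PXR; 0% = DMSO and 100% = reference agonist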
# Target sequence (O75469 whole entry, looked up): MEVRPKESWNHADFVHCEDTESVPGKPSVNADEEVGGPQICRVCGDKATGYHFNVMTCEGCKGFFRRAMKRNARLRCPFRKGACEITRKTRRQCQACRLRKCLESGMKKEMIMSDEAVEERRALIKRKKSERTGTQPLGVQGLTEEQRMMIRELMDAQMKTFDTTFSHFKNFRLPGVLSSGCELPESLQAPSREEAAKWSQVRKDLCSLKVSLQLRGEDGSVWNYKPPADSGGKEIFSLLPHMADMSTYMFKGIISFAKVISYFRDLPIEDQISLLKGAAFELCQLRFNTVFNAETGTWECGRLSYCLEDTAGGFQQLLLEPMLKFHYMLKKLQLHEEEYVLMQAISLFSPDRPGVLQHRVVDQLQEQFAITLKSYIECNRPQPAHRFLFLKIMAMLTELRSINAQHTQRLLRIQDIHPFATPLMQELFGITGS
# * marks the source's active call; other numbers are inactive results; ? = inconclusive; . = no result given. In the library only some 2.8% were active in any assay of this set; here they are far more common.
SMILES,HIF activator,Platelet DG rel,AHR act,p-CIP stab down,PolyA inhibitor,AHR act cf,PXR act counter
Cc1cc(C(=O)N/N=C/c2ccc(C)s2)n[nH]1,2,-7,97*,4,2,89*,24*
Fc1ccc(-c2nnn3c2nc(NCc2ccccc2)c2ccccc23)cc1,0,0,22,-2,-4,.,.
Cc1ccc(-c2[nH]c(-c3ccccc3)nc2SCC(=O)NCC2CCCO2)cc1 (stereo unspecified),0,5,93*,-24,13,91*,110*
CN1CCN(c2ccc(NC(=O)c3sc4ccccc4c3Cl)cc2)CC1,-4,1,80*,10,-6,49*,.
NC(=O)c1ccccc1NC(=O)CN1CCN(Cc2ccc(Cl)cc2Cl)CC1,-1,0,-1,-2,-5,.,.
N#Cc1ccccc1NC(=O)C1SC(=Nc2ccccc2)C(C(=O)Nc2ccc(Cl)cc2)=C1N (stereo unspecified),0,11,29,-1,-22,.,.
FC(F)(F)c1ccc(Cl)c(NC(=S)N/N=C/c2ccccc2C(F)(F)F)c1,-1,9,105*,-32,5,55*,74*
O=[N+]([O-])c1ccc(O)c(/C=N/n2c(CO)nc3ccccc32)c1,2,11,6,-8,27,.,.
COc1cc(OC)c(OC)cc1/C=N/Nc1ncnc2c1[nH]c1ccccc12,1,-8,36,-8,-4,.,.
CCc1cc(C(=O)N/N=C/c2c(C)[nH]c3ccccc23)cs1,-7,-17,99*,-2,9,83*,28*
O=C(/C=C/Nc1ccc(F)cc1F)c1cccs1,-1,36,86*,-43,3,108*,86*
O=C(Nc1cccc(O)c1)c1cc(-c2ccccc2Cl)on1,0,34,-4,-5,-21,.,.
COc1cccc(NC(=O)N2CCCC2C(=O)NCc2ccc(Cl)cc2)c1 (stereo unspecified),-2,2,-2,-9,7,.,.
OCC1OC(Oc2c[nH]c3ccccc23)C(O)C(O)C1O (stereo unspecified),0,-2,84*,.,-3,26,8
CCN(CC)c1ccc(NC(=S)Nc2ccc(F)cc2)cc1,4,4,.,-3,-9,.,.
COc1ccc(N2CCN(C(=O)CN(c3cccc(OC)c3)S(=O)(=O)c3ccccc3)CC2)cc1,0,15,3,-3,3,.,.
Nc1ccc(C(=O)OCC(=O)NC(=O)c2ccccc2)cc1[N+](=O)[O-],-1,-1,3,.,-3,.,.
COc1ccc(/C=C/C(=O)OCC(=O)NC(C)CCc2ccccc2)cc1OC (stereo unspecified),.,.,0,.,.,.,.
Nc1cccc2c1C(=O)N(CCOc1ccc(F)cc1)C2=O,2,8,98*,-12,-9,87*,29*
O=C(NC(=S)Nc1ccccc1N1CCOCC1)c1ccccc1F,0,13,95*,13,11,73*,31*
Cc1n[nH]c(=S)n1/N=C/c1ccc(OCc2ccc(Cl)cc2Cl)cc1,0,9,5,-7,-17,.,.
CC(C)c1nc(C(N)=O)c2[nH]c(=O)n(-c3ccc(F)cc3)c2n1,0,17,11,-5,9,.,.
O=C(Nc1ccc(-c2nc3ccccc3[nH]2)cc1)c1ccc2c(c1)OCO2,0,-1,17,5,8,.,.
Cc1ccc(C)c(C(=O)O/N=C(\N)c2ccc(Br)cc2)c1,1,7,95*,-3,-32,118*,15*
O=C(N/N=C/c1ccc(OC(=O)c2ccc(Br)cc2)cc1)c1ccncc1,0,-14,3,-6,-11,.,.
SMILES,HIF activator,Platelet DG rel,AHR act,p-CIP stab down,PolyA inhibitor,AHR act cf,PXR act counter
NC(=O)CCCn1c(C(=O)c2ccc(Cl)cc2)c2ccc([N+](=O)[O-])cc2[n+]1[O-],0,-2,34,.,23,.,.
Cc1ccc2cc(NC(=O)c3ccccc3C)ccc2n1,6,3,-1,-6,-31,.,.
O=C1CC(c2ccccc2)CC(O)=C1C=Nc1ccc(O)cc1 (stereo unspecified),-1,9,83*,-4,14,67*,14*
CCCc1cc(=O)n2[nH]c(-c3ccc(Br)cc3)cc2n1,3,-2,104*,1,-2,110*,47*
CCOC(=O)c1ccn(CSc2c(F)c(F)cc(F)c2F)n1,.,.,-1,.,.,.,.
O=C(O)c1ccccc1NC(=S)NC(=O)c1sc2ccccc2c1Cl,4,-1,1,10,.,.,.
O=[N+]([O-])c1cccc(-c2cc3ccccc3[nH]2)c1,1,4,84*,5,-37,134*,15*
Cc1ccnc(Nc2nc(-c3ccc(Cl)cc3)cs2)c1,5,-1,137*,-5,14,97*,32*
COCC(=O)N/N=C/c1ccc(Sc2nc3ccccc3s2)o1,0,-1,86*,0,8,81*,22*
CC(=O)c1c(C)[nH]c(C(=O)Nc2ccc(Cl)c(S(=O)(=O)N(C)C)c2)c1C,4,-3,81*,2,1,83*,53*
C/C(=N/NC(=O)CNc1ccc(C)cc1)c1ccc(Br)s1,1,19,83*,1,-13,61*,15*
Cn1c(=O)c2nc(-c3ccccc3)oc2c2ccccc21,1,0,104*,7,-30,120*,22*
CC(=O)NNc1nc2ccccc2s1,1,-8,20,25,-7,.,.
CCc1ccc(S(=O)(=O)Nc2cccc(-c3ccc4nnc(C)n4n3)c2)s1,0,-1,5,.,6,.,.
O=C(CCCl)Nc1nc2c(s1)CCc1ccccc1-2,-1,6,99*,-16,-10,112*,31*
NS(=O)(=O)c1ccc(NC2=CC(=O)C(=O)c3ccccc32)cc1,-5,-2,114*,-15,10,20,5
O=C(CCn1nc(-c2ccccc2)ccc1=O)N1CCN(c2ccccn2)CC1,0,-6,82*,-8,12,35,9
CCOc1ccc(C(C(=O)NCC2CCCO2)N(C(=O)c2snc(C(N)=O)c2N)c2ccc(F)cc2)cc1 (stereo unspecified),1,8,1,-9,19,.,.
OC1(C#Cc2c(-c3ccsc3)oc3ccc(N4CCOCC4)cc23)CCCCC1,-1,2,111*,.,7,120*,80*
O=C(Cn1[nH]c(=O)c2ccccc2c1=O)N1CCN(S(=O)(=O)c2ccc(Cl)cc2)CC1,.,.,-1,.,.,.,.
Nc1c(Cl)cc(C2=NCCn3c2c2ccccc2[n+]3[O-])cc1Cl,-2,5,85*,.,-13,101*,20*
CCCCN(C)C(=O)c1ccc2c(c1)S(=O)(=O)c1ccccc1C2=O,0,-28,2,-18,-14,.,.
Cc1ccc(CNC(=S)NC2CCCCC2)cc1,0,-3,.,-18,5,.,.
Cn1c(NC(=O)c2cccc(C(F)(F)F)c2)cc(=O)n(C)c1=O,0,-15,136*,-2,13,120*,16*

# Screening results as filed in PubChem.
